Results reported in PubChem BioAssay (EPA / NIEHS).
Results filed as inconclusive are left out. Active and inactive are the calls of the source. Rule for the calls: active = hit-call score of the fitted dose curve at least 0.9, where 1 is the maximum; inconclusive = response in the unintended direction; inactive = score below 0.9.

Experiments:
[1] = TOX21_p53_BLA_p3_viability: Viability Assessment in the Tox21 HCT-116 p53 Agonism Beta-lactamase Assay, Phase 3 (AID 2283593);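 note: cells exposed to compound for 16 h before reading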
In short: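 HCT116 cells, 4000/well, dosed 5 h after plating by pin transfer (217-fold dilution from DMSO stock) and incubated 16 h at 37C, 5% CO2. Viability read as ATP luminescence with CellTiter-Glo after 30 min at room temperature.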

[2] = TOX21_p53_BLA_p4_viability: Viability Assessment in the Tox21 HCT-116 p53 Agonism Beta-lactamase Assay, Phase 4 (AID 2283597);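 note: hits lower the luminescence signal meaning cytotoxicity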
In short: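 Cells plated, 5 h pre-incubation; DMSO compounds pinned (217-fold dilution); 16 h, 37C/5% CO2; CCF4-AM 2 h RT; CellTiter-Glo 30 min RT; luminescence read.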

[3] = target: Cellular tumor antigen p53 (Homo sapiens) (UniProt P04637); test: TOX21_p53_BLA_p4_ratio: Tox21 HCT-116 p53 Agonism Beta-lactamase Assay, Ratio, Phase 4 (AID 2283601)
Cellular tumor antigen p53 (Homo sapiens), sequence (P04637 whole entry, looked up): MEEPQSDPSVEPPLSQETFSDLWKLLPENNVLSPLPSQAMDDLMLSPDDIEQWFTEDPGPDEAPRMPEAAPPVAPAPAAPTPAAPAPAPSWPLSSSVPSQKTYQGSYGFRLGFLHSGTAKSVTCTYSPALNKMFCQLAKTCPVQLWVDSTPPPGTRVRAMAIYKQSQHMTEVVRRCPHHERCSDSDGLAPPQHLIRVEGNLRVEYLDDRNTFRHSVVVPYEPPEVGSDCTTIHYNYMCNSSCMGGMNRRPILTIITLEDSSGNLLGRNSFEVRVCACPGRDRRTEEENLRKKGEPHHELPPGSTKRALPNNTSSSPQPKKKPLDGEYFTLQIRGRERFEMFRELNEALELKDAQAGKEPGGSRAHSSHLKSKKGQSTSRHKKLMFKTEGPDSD
In short: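 HCT-116 p53 beta-lactamase reporter cells (4000/well) preincubated 5 h, then compound (217-fold dilution of DMSO stock) for 16 h at 37C. CCF4-AM substrate added 2 h at room temperature; 460/530 nm emission ratio fitted upward versus DMSO.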

[4] = target: Cellular tumor antigen p53 (Homo sapiens) (UniProt P04637); test: TOX21_p53_BLA_p5_ratio: Tox21 HCT-116 p53 Agonism Beta-lactamase Assay, Ratio, Phase 5 (AID 2283599)
In short: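 HCT-116 p53-bla cells (4000/well) plated 5 h, dosed with compound (217-fold DMSO dilution) for 16 h at 37 C; CCF4-AM substrate 2 h at room temperature. Activity is the 460/530 nm emission ratio (405 nm excitation), fitted in gain-of-signal direction versus DMSO.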

[5] = TOX21_p53_BLA_p5_viability: Viability Assessment in the Tox21 HCT-116 p53 Agonism Beta-lactamase Assay, Phase 5 (AID 2283600)
In short: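 4000 cells/well; 5 h pre-incubation; DMSO compounds pin-transferred, 217-fold dilution; 16 h, 37C/5% CO2; CCF4-AM 2 h RT; CellTiter-Glo 30 min RT; luminescence.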

[6] = target: Cellular tumor antigen p53 (Homo sapiens) (UniProt P04637); test: TOX21_p53_BLA_p3_ratio: Tox21 HCT-116 p53 Agonism Beta-lactamase Assay, Ratio, Phase 3 (AID 2283596)
In short: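 HCT116 p53-bla cells (4000/well) given compound in DMSO (217-fold dilution) after 5 h, incubated 16 h at 37C. CCF4-AM substrate 2 h at room temperature; 460/530 nm emission ratio, gain fitted against DMSO.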

Measured: outcome

Cc1ccccc1N1C(=O)c2cc(S(N)(=O)=O)c(Cl)cc2NC1C (stereo unspecified)
inactive: [1] | [2] | [3]

CCOC(=O)Nc1ccc2c(c1)N(C(=O)CCN1CCOCC1)c1ccccc1S2
inactive: [1] | [4] | [5]

Cc1ccccc1C(=O)Nc1ccc(C(=O)N2CCCC(O)c3cc(Cl)ccc32)c(C)c1 (stereo unspecified)
inactive: [1] | [4] | [5]

C=CCCCCCCCCCCC
inactive: [1] | [2] | [4] | [3]

CCC(=O)OC(OP(=O)(CCCCc1ccccc1)CC(=O)N1C[C@H](C2CCCCC2)C[C@H]1C(=O)O)C(C)C (stereo partly specified)
inactive: [1] | [2] | [5] | [3]

O=C(O)/C=C/c1cnc[nH]1
inactive: [1] | [2] | [3]

FC(F)(F)c1ccccc1
inactive: [1] | [4] | [5] | [3]

CCCC(=O)Nc1ncnc2c1ncn2[C@@H]1O[C@@H]2COP(=O)(O)O[C@H]2[C@H]1OC(=O)CCC
inactive: [1] | [4] | [5] | [3]

Cc1c(O)cc2c(c1C)O[C@](C)(CCC[C@H](C)CCC[C@H](C)CCCC(C)C)CC2
inactive: [1] | [2] | [4] | [3]

COc1ccc(C)cc1[N+](=O)[O-]
inactive: [1] | [4] | [5]

CCCCNc1c(C(=O)OCC)c(C)nc2c1cnn2CC
inactive: [1] | [2] | [5]

CC(C)(CCl)c1ccccc1
inactive: [1] | [2] | [4] | [5] | [3]

COc1ccc(CC2c3cc(OC)c(OC)cc3CC[N+]2(C)CCC(=O)OCCCCCOC(=O)CC[N+]2(C)CCc3cc(OC)c(OC)cc3C2Cc2ccc(OC)c(OC)c2)cc1OC (stereo unspecified)
inactive: [1] | [2]

CCc1ccc(Br)cc1
inactive: [1] | [2]

CCCCOC(=O)C(=O)OCCCC
inactive: [1] | [4] | [5] | [3]

CN1C(C(=O)Nc2ccccn2)C(=O)c2sc(Cl)cc2S1(=O)=O (stereo unspecified)
inactive: [1] | [2] | [4] | [3]

CC(C)Cc1ccc([C@H](C)C(=O)O)cc1
inactive: [1] | [2]

CCCCC(=O)O[C@]1(C(=O)CO)CC[C@H]2[C@@H]3CCC4=CC(=O)CC[C@]4(C)[C@H]3[C@@H](O)C[C@@]21C
inactive: [1] | [2] | [5] | [3]

CCCCCCCCCCCC[N+](C)(C)CCCS(=O)(=O)[O-]
inactive: [1] | [2] | [4] | [3]

COC(=O)c1cc(C(=O)OC)cc(S(=O)(=O)O)c1
inactive: [1] | [4] | [5]

COc1cc(C[C@@H]2NCCc3cc(O)c(O)cc32)cc(OC)c1OC
inactive: [1] | [6] | [5] | [3]

CC1=C(/C=C/C(C)=C/C=C/C(C)=C/C=C/C=C(C)/C=C/C=C(C)/C=C/C2=C(C)C(=O)CCC2(C)C)C(C)(C)CCC1=O
inactive: [1] | [4] | [5] | [3]
